# From PubChem
# Most compounds without a hit are left out; they make up all but 7.8% or so of the library.
# HCMV antiviral: blocks human cytomegalovirus replication | HFF cells, HCMV-luciferase reporter, 72 h; stronger effect = lower value | activity change, negative = inhibition, % at 57.5 µM | AID 1259415 | actives 4.5% (n = 410,000); in the data active = activity change below about -60%; inconclusive = no clear call, values can overlap the other calls; inactive = above about -39%
#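 Two-dose cell screen: HFF monolayers treated with compounds and infected with luciferase-expressing HCMV at 1 PFU/cell, 72 h at 37C, then lysed for luciferase measurement.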
# Lassa entry inh: Lassa virus entry inhibition; Potency, µM (top dose mostly 37.9 µM), for the others: at the highest dose activity change, negative = inhibition, hits mostly inhibitors; Lassa virus pseudotype entry inhibition, cell reporter; actives 1.2% (n = 300,000); calls by dose curve; tested in HEK293 cells; note: potency is the fitted concentration of half-maximal effect; nearly all actives have a fitted effect of over 50% in size
# HCV inhibitor: blocks hepatitis C virus | Huh7.5.1 HCVcc-Cre infection, luciferase reporter, 44 h | Potency, µM (top dose mostly 41.8 µM), without a hit: at the top dose activity change, negative = inhibition, hits mostly inhibitors | actives 3.4% (n = 340,000) | AID 651820; active = well fitted inhibition curve with a large enough effect; inconclusive = small, poorly fitted or top-dose-only effect, or another doubt; inactive = no such curve, though single readings can be large or run the other way; note: potency is the fitted concentration of half-maximal effect
#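 1,000 cells/well; 4 h culture; + compound; + HCVcc-Cre (~0.5 moi); 44 h; luciferase substrate, RT 15 min; read 15 sec.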
# VACV mCherry inh: inhibitors of vaccinia virus infection (mCherry reporter signal); Potency, µM (highest dose often 36.5 µM), for the others: at the highest dose activity change, negative = inhibition, hits mostly inhibitors; actives 0.63% (n = 310,000); Vaccinia virus mCherry reporter infection, fluorescence; calls by dose curve; tested in A549 cells; note: potency is the fitted concentration of half-maximal effect; nearly all actives have a fitted effect of over 35% in size
# Vaccinia Venus: vaccinia inhibition (Venus reporter). AID 720580. actives 0.46% (n = 330,000). Potency, µM (top dose mostly 36.5 µM), without a hit: at the highest dose activity change, negative = inhibition, actives largely listed as inhibitors. Vaccinia virus Venus reporter expression, fluorescence; calls by dose curve; tested in A549 cells; note: potency is the fitted concentration of half-maximal effect; nearly all actives have a fitted effect of over 30% in size
# MARV entry inh: Marburg virus entry inhibition | Marburg virus pseudotyped entry inhibition, cell reporter | Potency, µM (titrated, usually from 37.8 µM), inactives show top-dose activity change, negative = inhibition, most hits filed as inhibitors | actives 1.8% (n = 300,000); calls by dose curve; tested in HEK293 cells; note: potency is the fitted concentration of half-maximal effect
# Active calls of the source: *; i = inactive; ? = inconclusive; . = no result shown; ! = not confirmed by another sample; [ ] = another dose, or the depositor's remark. % is set by controls: 0 for no effect and ±100 for the full control effect.
SMILES,HCMV antiviral,Lassa entry inh,HCV inhibitor,VACV mCherry inh,Vaccinia Venus,MARV entry inh
COc1ccccc1Nc1nc2ccc(Cl)cc2nc1-n1nc(C)cc1C,26.8,10.4%[46.1 µM],.,-10.9%,-4.9%,9.7%[46.1 µM]
Cc1cccc(C)c1NC(=O)CSc1nc(C)c(CC(=O)c2ccc(Br)cc2)c(C)c1C#N,42.9,17.8µM*,9.3%,.,-1.6%,?
COc1ccc(/C=C/C(=O)CCC(=O)O)cc1,-20.2,19.4%,10.8%,i,0.7%,4.9%[46.1 µM]
CC1(C)COCN1S(=O)(=O)c1ccc(C(=O)Nc2nnc(-c3ccc(Cl)s3)o2)cc1,.,?,2µM*,?,?,6.31µM*
COc1ccc2[nH]cc(CCNC(=O)Cc3c(F)cccc3Cl)c2c1,-16.4,-15.4%,?,-4.8%,-12.4%,-2.2%
Cc1cccc(/C(N)=N/OC(=O)N2CCOCC2)c1,-74.0*,16.4µM*,?,?,?,23.1µM*
CCOC(=O)Cn1nnnc1C(CC)N(Cc1cccs1)Cc1cc2cc(C)ccc2[nH]c1=O (centres undefined),-4.8,?,-7.3%,.,26.4%,15.8µM*
NC(=O)C1CCN(C(=O)c2ccc3c(c2)N(Cc2cccc(Cl)c2)C(=O)c2ccccc2S3(=O)=O)CC1,-24.9,?,.,-6.0%,-4.4%,.
CC(=O)c1sc2c(c1C)c(=O)n(-c1ccc(Cl)cc1)c(=O)n2Cc1ccc(Cl)cc1,16.5,?,.,-13.9%,-5.0%,?
O=C1C(c2ccc(F)cc2)N(CCc2ccc(Cl)cc2)C(=O)CN1C1CCCCC1 (centres undefined),?,26.3%[46.1 µM],.,-2.7%,-7.9%,.
CCN(CC)CCNC(=O)C(=O)NCC(c1ccc2c(c1)OCO2)N1CCOCC1 (centres undefined),?,18.3%[46.1 µM],.,-0.4%,1.4%,.
O=C(N/N=C/c1ccc(O)cc1O)c1ccncc1,12.4,.,?,.,.,.
Clc1cccc(Nc2nc(-c3cccnc3)cs2)c1,75.0,.,2.82µM*,.,.,.
Nc1c(C(=O)OCC2CCCO2)c2nc3ccccc3nc2n1-c1ccc2c(c1)OCCO2 (centres undefined),-66.0*,10.7%,?,.,-10.4%,-6.2%
COc1cccc(CNC(=O)c2c(C)oc3ncnc(N4CCOCC4)c23)c1,-12.7,?,.,-9.2%,-7.7%,.
COCCn1c(=NC(=O)c2ccc(S(=O)(=O)N3CCc4ccccc4C3)cc2)sc2cc(S(N)(=O)=O)ccc21,-19.4,3.5%,1.4%,0.0%,-20.3%,13.7%
CCOC(=O)c1c(CN(CC)CC)oc2cc(Br)c(O)cc12,18.7,.,10µM*,?,-29.1%,0.6%
COCC(C)n1c(SCC(=O)c2cc(C)n(C)c2C)nc2ccccc2c1=O (centres undefined),-7.4,.,?,-25.1%,-19.0%,?
CCCCc1n[nH]c2c1C(=O)CC(C)(C)C2,-84.7*,12.6%,-8.6%,.,-12.6%,15.2%[46.1 µM]
COc1ccc2c(c1)/C(=C/c1cnc[nH]1)C(=O)N2,-97.3*,?,?,3.55µM*,7.08µM*,?
Clc1cc2nc3ccccn3c2cc1Cl,15.2,15.7%,25.1µM*,.,-19.0%,8.8%
COc1cc(NC(=O)c2ccc(-c3cccc(F)c3)o2)ccc1NC(=O)c1ccccc1Cl,10.8,.,7.08µM*,-29.1%,-26.4%,.
Cn1c(=O)oc2cc(S(=O)(=O)NC(Cc3ccccc3)C(=O)Nc3ccc(F)cc3)ccc21 (centres undefined),-24.2,?,.,-12.1%,-12.4%,2.5%[46.1 µM]
COC(=O)C1=C(c2ccccc2)c2ccccc2S(=O)(=O)N1CC(=O)Nc1ccccc1Cl,-11.0,-22.1%[46.1 µM],.,-23.8%,-13.0%,?
CC(C)CCn1c(SC(C)C#N)nc2ccccc2c1=O (centres undefined),.,.,.,4.5%,-10.4%,.
SMILES,HCMV antiviral,Lassa entry inh,HCV inhibitor,VACV mCherry inh,Vaccinia Venus,MARV entry inh
Cc1sc(NC(=O)c2cc(-c3ccccc3)nc3ccccc23)c(C(N)=O)c1C,-31.7,-14.7%,12.6µM*,-17.5%,-17.2%,?
CCOc1ccc(Nc2c(S(=O)(=O)c3ccc(Cl)cc3)cnc3ccc(OC)cc23)cc1,?,.,.,-25.9%,-19.9%,-0.6%[46.1 µM]
O=C(CSc1nc2ccccc2c(=O)[nH]1)Nc1ccc([N+](=O)[O-])cc1,-30.8,?,-21.5%,?,20µM*,?
COc1ccc2c(c1)C(C(Nc1ccc(C)cc1)c1ccc(Cl)cc1)C(=O)N2C (centres undefined),39.3,.,.,.,.,.
CCCS(=O)(=O)c1nc(S(=O)(=O)c2ccc(C)cc2)c(N2CCN(CC)CC2)s1,-80.3*,.,16.3%,.,.,.
CCN(CCCNC(=O)c1cc(Nc2ccc(OC)cc2OC)nc2ccccc12)c1cccc(C)c1,8.2,0.6%[46.1 µM],.,-22.7%,-16.6%,?
C/C(=N\Nc1nc2ccccc2s1)c1ccc2c(c1)OCO2,116.7,?,?,i,-13.0%,-9.1%
Cc1nc(SCC(=O)Nc2ccccc2C(F)(F)F)c(C#N)c(C)c1CC(=O)c1ccc(Br)cc1,39.3,.,.,.,.,.
CCOc1ccc(-c2nc(-c3ccc(OC)cc3)no2)cc1OCC,0.7,4.9%,7.94µM*,.,.,7.3%
Cc1ccccc1C1=NOC2CN(C(=O)/C=C/c3ccccc3)CC12 (centres undefined),-11.0,.,.,.,.,.
CN(C)c1ccc(CNc2ncnc3sccc23)cc1,-82.0*,3.55µM*,1.78µM*,-24.0%,-17.5%,?
COCCCNc1nc(-c2ccc(Cl)cc2)nc2ccccc12,33.3,?,12.6µM*,-17.0%,-21.4%,11.2µM*
Cc1ccc(NC(=O)c2c(C)oc3nc(C)nc(N4CCCC4)c23)c(C)c1,-32.1,?,.,-0.1%,-14.5%,.
O=C(NCCN1Cc2ccccc2OC(c2ccsc2)C1)c1ccc2[nH]ccc2c1 (centres undefined),.,.,.,-15.1%,1.4%,.
Cc1ccc(-c2nnc(-c3ccccc3)o2)cc1,107.9,10µM*,13.9%,-2.5%,1.2%,15.8µM*
O=C(c1cccn(Cc2ccc(Cl)c(Cl)c2)c1=O)N1CCOCC1,-23.3,-0.2%,0.8%,.,.,-1.6%
CCN1CCN(CCCNC(=O)CCc2nc(-c3ccc(OC)cc3)no2)CC1,-19.5,.,-9.3%,.,.,.
Cc1oc2cc(O)cc(C)c2c(=O)c1-c1cnn(-c2ccccc2)c1,?,?,8.91µM*,-4.2%,?,?
O=[N+]([O-])c1ccc(S(=O)(=O)N2CCN(c3nc(-c4cccs4)nc4ccccc34)CC2)cc1,.,.,.,-15.5%,-11.8%,.
COc1cc2c3cc1Oc1c(OC)c(OC)cc4c1[C@H](Cc1ccc(cc1)Oc1cc(ccc1O)C[C@H]3N(C)CC2)N(C)CC4,-36.4,.,11.2µM*,?,?,.
CCCCn1c(SCC(=O)N2c3ccccc3Sc3ccccc32)nc2c1c(=O)n(C)c(=O)n2C,2.7,?,?,.,?,11.2µM*
O=C(CN(c1cccc([N+](=O)[O-])c1)S(=O)(=O)c1ccccc1)NCc1ccccc1,-32.1,-2.0%,8.1%,i,-3.7%,-7.4%
